Assay [1] concerns the target Lysosomal acid glucosylceramidase (Homo sapiens) (UniProt P04062). The experiment in a line: Glucocerebrosidase-p2 (AID 348; in the data active = potency below about 10 µM; note: potency is the fitted concentration of half-maximal effect). The conditions noted are these: purified GBA, blue fluorogenic substrate, 40 min. An outline of the steps: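 Compounds titrated from 0.6 nM upwards against 0.2 nM enzyme in pH 5.9 citric acid/KH2PO4, taurocholate, tween-20; blue fluorogenic substrate 80 uM, 40 min room temperature, stopped and read Ex 365/Em 440 for AC50.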

Assay [2] in a line: AP1 Signaling Pathway (AID 357; active = well fitted curve in either direction with a large enough effect, not every such curve was filed as active;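 note: ME-180 reporter cells stimulated with EGF at its EC50 level; % is set by controls: 0 for no effect and ±100 for the full control effect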). The conditions noted are these: ME-180 AP-1-bla reporter, EGF-induced, beta-lactamase ratio, 5 h; at 7.69 µM (top of the series) unless noted. The method, boiled down:
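Titration-series screen for positive or negative modulators of EC50 EGF-induced signaling in ME-180 cells carrying an AP-1-driven beta-lactamase reporter. After 5 hours at 37 degrees Celsius, CCF4 460nm/530nm emission ratio gave %Activity; AC50 values derived.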

Assay [3] can be described thus: NFAT Signaling Pathway (AID 444; active = well fitted curve in either direction with a large enough effect, not every such curve was filed as active;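 note: carbachol stimulus at about its EC50 of 1 µM final; % is set by controls: 0 for no effect and ±100 for the full control effect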). The conditions noted are these: Jurkat NFAT-bla M1, carbachol, beta-lactamase ratio, 5 h; at 7.69 µM (top of the series) unless noted. The method, boiled down: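 Jurkat cells with NFAT-driven β-lactamase reporter and co-expressed M1 receptor, stimulated with carbachol (final 1 uM, ~EC50), compound titration, 5 h at 37 °C. CCF4 loaded 1 h at RT; 460/530 nm ratio gave %activity and AC50.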

The nature of assay [4]: Stat Signaling Pathway (AID 446; active = well fitted curve in either direction with a large enough effect, not every such curve was filed as active;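 note: ME-180 cervical cancer cells given 40 pM IL-6 alongside compound; SIE-controlled beta-lactamase reporter measured as 460/530 nm FRET emission ratio; % is set by controls: 0 for no effect and ±100 for the full control effect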). The note with it: ME-180 (cervical carcinoma) SIE beta-lactamase reporter, IL-6 stimulated, 5 h; at 7.69 µM (top of the series) unless noted. An outline of the steps: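 IL-6/STAT signaling read in ME-180 cells via an SIE beta-lactamase reporter. Stimulus was 40 pM IL-6 (its AC50) for 5 hrs, so both activation and inhibition register.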
For assay [5], the target named is Glucocorticoid receptor (Homo sapiens) (UniProt P04150). Nature of the assay: GR-GFP Redistribution (AID 450;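 active = compounds whose dose series gives a full or clear partial fitted curve of increased nuclear translocation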; note: potency is the fitted concentration of half-maximal effect). The conditions noted are these: U2OS GR-GFP nuclear translocation, laser cytometry, 2 h.
Assay [6] shares this target. Nature of the assay: GR-EFC Redistribution (AID 451; calls by dose curve; note: potency is the fitted concentration of half-maximal effect). The note with it: CHO-K1 GR-EFC translocation, beta-gal luminescence, 2 h. An outline of the steps: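 CHO-K1 cells expressing nuclear EA and GR-ED fragments of b-gal; compounds titrated up to 46 uM final, 2 h at 37 C. GR nuclear translocation read as complemented b-gal luminescence after 1 h RT detection.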
In assay [7] the target is Mitogen-activated protein kinase 10 (Mus musculus) (UniProt Q61831). Nature of the assay: JNK3 AlphaScreen Assay (AID 530; active = well fitted curve in either direction with a large enough effect, not every such curve was filed as active;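 note: kinase came from lysate of stimulated human HepG2 cells; signal reports phosphorylation of biotinylated GST-cJun 1-79 at Ser73 with 10 µM ATP; % is set by controls: 0 for no effect and ±100 for the full control effect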). The note with it: JNK3 lysate, c-Jun phosphorylation; series mostly up to 57.1 µM. An outline of the steps: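 Pre-activated (IL-1β/TNFα) JNK3 in HepG2 lysates phosphorylates biotin-GST-cJun(1-79), 10 uM ATP; anti-phospho-cJun(Ser73) AlphaScreen read at room temperature, pH 7.6 Tris buffer. Compounds pre-incubated 15 min as titrations.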

For assay [8], the target named is Dual specificity protein kinase CLK4 (Homo sapiens) (UniProt Q9HAZ1). The experiment in a line: qHTS Assay for Inhibitors of CDC-like Kinase 4 (Kinase-Glo Assay) (AID 1770). Note: nearly all actives have a fitted effect of over 65% in size. Note: potency is the fitted concentration of half-maximal effect. The note with it: recombinant Clk4, Kinase-Glo ATP depletion luminescence; series mostly up to 66.7 µM. An outline of the steps:
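Clk4 25 nM, RS peptide 100 uM, ATP 1 uM, pH 7.5 Tris, 10 mM MgCl2, 2.5 mM DTT; 4.5 h RT; ATP depletion read by Kinase-Glo luminescence.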

Assay [9] has the same target. Nature of the assay: qHTS Assay for Inhibitors of CDC-like Kinase 4 (ADP-Glo Assay) (AID 1771). Note: nearly all actives have a fitted effect of over 70% in size. Note: potency is the fitted concentration of half-maximal effect. The note with it: recombinant CLK4, ADP-Glo luminescence; series mostly up to 80 µM. An outline of the steps:
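25 nM Clk4 with 100 uM RS repeat peptide and 1 uM ATP (final) in buffer with 2 mM MgCl2, 0.5 mM EGTA, 2.5 mM DTT, 0.01% Triton X-100; 1 h at room temperature; ADP-Glo luminescence for ADP formed.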
A general note: Quantitative high-throughput screening tests each substance at several concentrations.

Assay [10] has the same target. The experiment in a line: qHTS Assay for Inhibitors of CDC-like Kinase 4 (ADP-FP Assay) (AID 1795). Note: nearly all actives have a fitted effect of over 60% in size. Note: potency is the fitted concentration of half-maximal effect. The note with it: Transcreener ADP fluorescence polarization; series mostly up to 50 µM. The method, boiled down:
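Kinase activity was followed as ADP output, converted from fluorescence polarization with a calibration curve. Reactions ran one hour at low ATP (1 uM) with RS peptide substrate.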

Assay [11] deals with Ubiquitin carboxyl-terminal hydrolase 1 (Homo sapiens) (UniProt O94782). Nature of the assay: Inhibitors of USP1/UAF1: Pilot qHTS (AID 504865).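 Note: rhodamine fluorescence freed from ubiquitin-rhodamine substrate followed over time; top concentration of the series differs between compounds; % is set by controls: 0 for no effect and ±100 for the full control effect; nearly all actives have a fitted effect of over 35% in size.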 The conditions noted are these: purified USP1/UAF1, Ub-rhodamine cleavage fluorescence; series mostly up to 54.9 µM. The method, boiled down:
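Enzyme-free wells gave the negative control, while test wells held 1nM USP1/UAF1 preincubated with compound for 15 min at room temperature. Ub-Rho at 150nM final started the reaction, and fluorescence at 480/540 nm was recorded kinetically.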

The nature of assay [12]: Primary qHTS for small molecule stabilizers of the endoplasmic reticulum resident proteome: Secreted ER Calcium Modulated Protein (SERCaMP) assay (AID 1508630). Note: % is set by controls: 0 for no effect and ±100 for the full control effect. The note with it: SH-SY5Y GLuc-SERCaMP (Gaussia luciferase released on ER calcium loss) secretion, thapsigargin, luminescence; series mostly up to 38.4 µM. The method, boiled down:
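GLuc-SERCaMP-expressing SH-SY5Y cells, pretreated 16 h with compound, are challenged with thapsigargin to empty ER calcium stores; after 4 h, coelenterazine is added directly to the medium and luminescence is imaged.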

Assay [13] has as its target Cytochrome P450 1A2 (Homo sapiens) (UniProt P05177). The experiment in a line: p450-cyp1a2 (AID 410; calls by dose curve; note: potency is the fitted concentration of half-maximal effect). The note with it: recombinant CYP1A2, luciferin-ME demethylation, luminescence; series mostly up to 57 µM. An outline of the steps: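 20nM CYP1A2 with 100uM Luciferin-ME (at Km) in 100mM KPO4; compound preincubated 10 min, NADPH regeneration added, 60 min at room temperature. Luciferin quantified by luminescence after detection reagent; normalized to 57 uM furafylline.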

Assay [14] concerns the target 3',5'-cyclic-AMP phosphodiesterase 4B (Homo sapiens) (UniProt Q07343). Nature of the assay: qHTS Assay for Inhibitors of PDE-IV (AID 607; active = well fitted activation curve with a large enough effect in the main read-out, with a control signal flat, not every such curve was filed as active; note: % of control where 0% means no effect). The note with it: HEK293 ACTOne CNG channel cells, membrane potential fluorescence; series mostly up to 22.9 µM. An outline of the steps:
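Live HEK293 cells with a modified cyclic nucleotide-gated (CNG) channel report intracellular cAMP via membrane-potential dye fluorescence (ex 535/em 590 nm). Endogenous PDE-IV was targeted. Compounds were tested at up to 22.9 uM final; RO 20-1724 100 uM served as control.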

Assay [15] addresses Cytochrome P450 3A4 (Homo sapiens) (UniProt P08684). Nature of the assay: qHTS Assay for Activators of Cytochrome P450 3A4 (AID 885). Note: nearly all actives have a fitted effect of over 65% in size. The note with it: recombinant CYP3A4, Luciferin-PPXE luminescence, 60 min; series mostly up to 57.1 µM. An outline of the steps:
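Quantitative HTS format: compounds preincubated with 20nM human CYP3A4 and Luciferin-PPXE substrate at KM, reaction started by NADPH regeneration, stopped after 60 min, luciferase luminescence read 20 min later.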

For assay [16] the target is unchanged. Nature of the assay: qHTS Assay for Inhibitors and Substrates of Cytochrome P450 3A4 (AID 884). Note: potency is the fitted concentration of half-maximal effect; nearly all actives have a fitted effect of over 50% in size. The note with it: recombinant CYP3A4, Luciferin-PPXE luminescence; series mostly up to 57.1 µM. The method, boiled down: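 20 nM human CYP3A4 with 25 uM Luciferin-PPXE (at KM) in 200 mM KPO4, preincubated 10 min with compound; NADPH regeneration started a 60 min RT reaction. Luciferin detected by luminescence, normalized to 57 uM ketoconazole as full inhibition.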

Values without a mark were called inactive. Records with an inconclusive call do not appear. Calls of active or inactive are those of the source. Unless noted, calls come from the whole dose curve; as a rule, active = well fitted curve in the direction sought with a large enough effect; inconclusive = small, poorly fitted or top-dose-only effect, or another doubt; inactive = no such curve, though single readings can be large; an effect the other way counts as inactive or inconclusive.

Sequence of Cytochrome P450 3A4 (Homo sapiens) (P08684 whole entry, looked up): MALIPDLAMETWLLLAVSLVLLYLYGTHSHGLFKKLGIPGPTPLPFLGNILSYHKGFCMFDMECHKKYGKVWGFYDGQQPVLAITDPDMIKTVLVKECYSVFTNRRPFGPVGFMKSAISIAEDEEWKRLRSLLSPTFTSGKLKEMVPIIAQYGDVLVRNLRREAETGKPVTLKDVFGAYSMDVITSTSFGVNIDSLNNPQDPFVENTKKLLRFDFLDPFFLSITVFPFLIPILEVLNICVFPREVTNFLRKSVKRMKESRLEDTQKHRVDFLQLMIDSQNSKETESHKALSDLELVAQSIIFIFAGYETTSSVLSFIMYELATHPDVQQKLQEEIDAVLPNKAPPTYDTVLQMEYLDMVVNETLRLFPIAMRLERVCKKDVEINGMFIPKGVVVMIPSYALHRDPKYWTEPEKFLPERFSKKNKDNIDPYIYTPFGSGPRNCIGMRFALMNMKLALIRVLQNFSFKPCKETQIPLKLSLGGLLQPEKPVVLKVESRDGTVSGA
Sequence of 3',5'-cyclic-AMP phosphodiesterase 4B (Homo sapiens) (Q07343 whole entry, looked up): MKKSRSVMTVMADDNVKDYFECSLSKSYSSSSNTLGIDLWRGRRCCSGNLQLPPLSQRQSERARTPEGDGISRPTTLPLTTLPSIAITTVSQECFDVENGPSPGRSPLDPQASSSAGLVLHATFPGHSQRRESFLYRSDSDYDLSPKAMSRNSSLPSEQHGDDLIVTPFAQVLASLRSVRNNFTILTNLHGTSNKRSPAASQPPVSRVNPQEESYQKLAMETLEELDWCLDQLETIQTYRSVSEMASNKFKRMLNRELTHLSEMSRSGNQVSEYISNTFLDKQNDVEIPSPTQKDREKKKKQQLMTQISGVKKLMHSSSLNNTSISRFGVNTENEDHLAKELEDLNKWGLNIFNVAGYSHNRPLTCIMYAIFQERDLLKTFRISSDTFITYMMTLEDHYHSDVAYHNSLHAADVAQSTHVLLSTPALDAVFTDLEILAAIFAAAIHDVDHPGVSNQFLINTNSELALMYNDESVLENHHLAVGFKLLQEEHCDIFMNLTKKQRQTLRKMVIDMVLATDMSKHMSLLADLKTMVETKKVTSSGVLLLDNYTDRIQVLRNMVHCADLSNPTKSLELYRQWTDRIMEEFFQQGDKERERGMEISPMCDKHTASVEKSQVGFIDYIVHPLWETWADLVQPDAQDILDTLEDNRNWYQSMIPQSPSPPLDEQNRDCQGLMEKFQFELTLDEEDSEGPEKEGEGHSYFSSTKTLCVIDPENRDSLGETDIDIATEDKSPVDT
Sequence of Dual specificity protein kinase CLK4 (Homo sapiens) (Q9HAZ1 whole entry, looked up): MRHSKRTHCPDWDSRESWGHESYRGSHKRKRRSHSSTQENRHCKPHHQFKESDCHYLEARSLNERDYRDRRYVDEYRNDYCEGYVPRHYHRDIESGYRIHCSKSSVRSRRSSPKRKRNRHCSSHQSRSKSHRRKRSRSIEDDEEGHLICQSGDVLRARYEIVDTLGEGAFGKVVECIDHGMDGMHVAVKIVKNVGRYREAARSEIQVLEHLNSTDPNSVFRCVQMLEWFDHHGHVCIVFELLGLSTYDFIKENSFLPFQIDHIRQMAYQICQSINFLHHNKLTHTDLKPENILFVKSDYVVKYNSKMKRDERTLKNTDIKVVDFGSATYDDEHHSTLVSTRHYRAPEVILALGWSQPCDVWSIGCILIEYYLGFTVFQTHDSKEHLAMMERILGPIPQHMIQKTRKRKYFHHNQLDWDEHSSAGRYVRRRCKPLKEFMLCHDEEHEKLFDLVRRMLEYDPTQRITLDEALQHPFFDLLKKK
Sequence of Ubiquitin carboxyl-terminal hydrolase 1 (Homo sapiens) (O94782 whole entry, looked up): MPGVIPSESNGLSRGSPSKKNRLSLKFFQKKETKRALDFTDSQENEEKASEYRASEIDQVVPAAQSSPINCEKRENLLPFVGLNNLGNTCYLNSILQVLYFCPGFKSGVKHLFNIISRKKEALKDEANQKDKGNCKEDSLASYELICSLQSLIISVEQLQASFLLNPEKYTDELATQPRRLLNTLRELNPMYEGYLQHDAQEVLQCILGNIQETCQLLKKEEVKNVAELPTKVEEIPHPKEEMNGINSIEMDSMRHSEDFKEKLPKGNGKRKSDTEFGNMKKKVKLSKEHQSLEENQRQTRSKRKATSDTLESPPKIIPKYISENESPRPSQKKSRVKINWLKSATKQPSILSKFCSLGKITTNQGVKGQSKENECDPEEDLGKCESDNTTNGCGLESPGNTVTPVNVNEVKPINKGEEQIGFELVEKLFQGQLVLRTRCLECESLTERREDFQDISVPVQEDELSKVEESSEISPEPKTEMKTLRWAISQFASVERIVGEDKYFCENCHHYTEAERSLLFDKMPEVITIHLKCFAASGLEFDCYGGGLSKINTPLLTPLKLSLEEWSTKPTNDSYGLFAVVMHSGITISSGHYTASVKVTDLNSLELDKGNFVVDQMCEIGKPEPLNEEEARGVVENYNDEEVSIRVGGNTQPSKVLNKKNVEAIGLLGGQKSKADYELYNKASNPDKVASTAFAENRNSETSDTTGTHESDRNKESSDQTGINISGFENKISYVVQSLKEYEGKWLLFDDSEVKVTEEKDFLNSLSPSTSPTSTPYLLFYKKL
Sequence of Lysosomal acid glucosylceramidase (Homo sapiens) (P04062 whole entry, looked up): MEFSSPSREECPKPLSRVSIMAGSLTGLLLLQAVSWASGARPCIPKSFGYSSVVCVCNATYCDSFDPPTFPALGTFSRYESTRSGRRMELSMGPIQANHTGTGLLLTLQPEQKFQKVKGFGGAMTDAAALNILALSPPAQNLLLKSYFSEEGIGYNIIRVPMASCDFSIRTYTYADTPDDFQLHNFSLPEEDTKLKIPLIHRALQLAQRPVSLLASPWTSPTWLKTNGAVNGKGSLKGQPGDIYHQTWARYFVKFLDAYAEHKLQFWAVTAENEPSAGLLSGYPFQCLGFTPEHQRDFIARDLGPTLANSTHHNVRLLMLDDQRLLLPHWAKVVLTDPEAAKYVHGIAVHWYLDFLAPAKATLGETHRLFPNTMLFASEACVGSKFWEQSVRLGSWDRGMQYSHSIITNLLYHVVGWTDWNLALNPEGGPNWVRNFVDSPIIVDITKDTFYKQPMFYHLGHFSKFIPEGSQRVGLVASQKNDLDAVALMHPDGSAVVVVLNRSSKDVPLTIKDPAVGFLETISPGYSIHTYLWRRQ
Sequence of Glucocorticoid receptor (Homo sapiens) (P04150 whole entry, looked up, the tested form may be a part): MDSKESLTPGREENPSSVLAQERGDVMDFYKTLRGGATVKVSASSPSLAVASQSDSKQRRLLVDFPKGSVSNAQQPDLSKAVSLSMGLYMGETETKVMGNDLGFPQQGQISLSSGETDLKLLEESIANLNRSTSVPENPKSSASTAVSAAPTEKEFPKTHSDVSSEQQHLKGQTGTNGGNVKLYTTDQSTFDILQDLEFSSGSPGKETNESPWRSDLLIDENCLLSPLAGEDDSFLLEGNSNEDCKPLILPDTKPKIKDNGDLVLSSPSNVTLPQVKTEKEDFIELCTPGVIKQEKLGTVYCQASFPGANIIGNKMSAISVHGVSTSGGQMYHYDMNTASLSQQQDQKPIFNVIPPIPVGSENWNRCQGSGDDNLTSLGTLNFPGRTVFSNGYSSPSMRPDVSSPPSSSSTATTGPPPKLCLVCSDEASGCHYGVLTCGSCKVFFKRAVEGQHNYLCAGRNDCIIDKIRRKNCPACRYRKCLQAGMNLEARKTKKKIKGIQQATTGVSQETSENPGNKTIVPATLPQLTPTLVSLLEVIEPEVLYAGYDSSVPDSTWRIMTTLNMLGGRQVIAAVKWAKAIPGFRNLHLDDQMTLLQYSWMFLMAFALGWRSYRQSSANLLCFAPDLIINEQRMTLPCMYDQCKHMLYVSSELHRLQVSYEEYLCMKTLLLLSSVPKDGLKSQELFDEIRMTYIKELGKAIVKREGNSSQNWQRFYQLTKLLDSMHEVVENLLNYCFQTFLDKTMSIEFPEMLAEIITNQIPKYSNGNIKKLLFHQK
Sequence of Cytochrome P450 1A2 (Homo sapiens) (P05177 whole entry, looked up): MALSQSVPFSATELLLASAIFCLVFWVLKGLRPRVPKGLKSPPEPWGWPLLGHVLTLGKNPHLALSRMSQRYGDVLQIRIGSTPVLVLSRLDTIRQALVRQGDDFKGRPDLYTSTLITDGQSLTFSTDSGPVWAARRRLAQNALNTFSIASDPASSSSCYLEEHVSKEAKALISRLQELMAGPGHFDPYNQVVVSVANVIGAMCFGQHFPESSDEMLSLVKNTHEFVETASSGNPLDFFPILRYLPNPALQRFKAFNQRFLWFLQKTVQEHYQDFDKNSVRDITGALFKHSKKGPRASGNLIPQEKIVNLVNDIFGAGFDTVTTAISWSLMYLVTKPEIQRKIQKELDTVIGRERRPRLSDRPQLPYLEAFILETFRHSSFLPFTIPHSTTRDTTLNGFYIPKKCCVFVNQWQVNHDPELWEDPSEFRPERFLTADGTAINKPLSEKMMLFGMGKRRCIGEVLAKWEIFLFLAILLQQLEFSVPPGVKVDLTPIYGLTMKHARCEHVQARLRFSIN

As to `COc1cccc(Cn2c(=O)c(-c3ccc(F)cc3)nc3cncnc32)c1`, the Potency in assay [1] is more than 11.4 µM; in assay [5], more than 9.22 µM; in assay [6], more than 46 µM. For the same molecule, the activity change, negative = inhibition was -16.6% in [2] and -9.33% in assay [3]. In addition, the activity, negative = inhibition in assay [4] was -13.6%. The Potency entry in assay [7], in [8], in assay [9], in assay [10] and in assay [11] was “inactive” throughout. In addition, the result in assay [12] was inactive.
For `Cc1noc(C)c1-c1ccc2ncnc(NCCN3CCOCC3)c2c1`, the Potency in assay [1] was more than 11.4 µM; in assay [13] it was 15.8 µM (active); in [5], more than 46 µM; in assay [6] it was more than 46 µM; in [8], 8.91 µM (active); in [9] it was 6.31 µM (active). Moreover, in [10], the Potency is 8.91 µM (active). Further, the activity change, negative = inhibition in assay [2] is 1.93%. In addition, the activity, negative = inhibition in [4] is -22.6%. The Potency entry in [7], in assay [14], in assay [15] and in [11] was “inactive” in each case. In addition, the outcome in [12] was inactive.
`O=c1c(-c2ccc(Cl)cc2)nc2cnc(Nc3ccccc3)nc2n1C1CC1`: the results for the Potency in [1], in assay [5] and in assay [6] were more than 11.4 µM, more than 9.22 µM and more than 46 µM, respectively. The activity change, negative = inhibition was -1.39% in assay [2] and -9.46% in assay [3]. Further, in assay [4], the activity, negative = inhibition was -0.41%. For the same molecule, the Potency result in assay [7], in [14], in assay [8], in [9], in assay [10] and in assay [11] was “inactive” in each case. Further, in assay [12], the outcome was inactive.
With `c1ccc(CNc2ncnc3ccc(-c4ccoc4)cc23)cc1`, the Potency in assay [1] is more than 11.4 µM; in assay [5] it was more than 46 µM; in assay [6] it was more than 46 µM; in [8], 14.1 µM (active); in [9], 12.6 µM (active); in [10] it was 12.6 µM (active). Further, the activity change, negative = inhibition in [2] is -25%; in assay [3], 11.4%. Also, in assay [4], the activity, negative = inhibition was -19.6%. Further, the Potency result in assay [7], in assay [14] and in [11] was “inactive” in each case. Besides, the result in assay [12] was inactive.
Turning to `COc1ncc2nc(C)c(=O)n(Cc3ccc(F)cc3)c2n1`, the Potency in assay [1] is more than 11.4 µM; in assay [5], more than 9.22 µM; in assay [6], more than 46 µM. Further, the results for the activity change, negative = inhibition in [2] and in assay [3] were -12.3% and -2.65%, respectively. Moreover, the activity, negative = inhibition in [4] was -17.5%. The Potency entry in assay [7], in assay [14], in [8], in assay [9], in assay [10] and in [11] was “inactive” each time. The result in assay [12] was inactive.
Take `COc1ncc2nc(-c3cccs3)c(=O)n(Cc3ccc(F)cc3)c2n1`: the Potency in assay [1] was more than 11.4 µM; in assay [5], more than 9.22 µM; in assay [6], more than 46 µM; in [16], 3.16 µM (active). Besides, the activity change, negative = inhibition in assay [2] was 22.6%; in assay [3], 8.73%. Moreover, the Potency entry in assay [7], in [14], in assay [15], in assay [8], in assay [9] and in assay [10] was “inactive” in each case. The Potency entry in [11] is “inactive”. Further, the outcome in assay [12] was inactive.
Take `O=c1c(-c2ccc(F)cc2)nc2cncnc2n1Cc1ccc(F)cc1`: the Potency in [1] is more than 11.4 µM; in assay [5], more than 9.22 µM; in [6], more than 46 µM. Further, the figures for the activity change, negative = inhibition in [2] and in [3] were -9.76% and -10%, respectively. Moreover, the activity, negative = inhibition in assay [4] was -2.38%. Also, the Potency entry in [7], in assay [14], in assay [8], in [9], in assay [10] and in [11] was “inactive” in each case. Besides, in assay [12], the result was inactive.

Source of the values: PubChem BioAssay (NCATS).
